Source: PubChem BioAssay AID1159580 (chemical genetic matrix, 2015)
Where “and” joins values, the source holds several entries; their conditions need not be identical. Equal entries are not always repeated. Among all 5,500 compounds or so, about 2,000 (36%) were called active. Inconclusive results (about 18%) are left out. No stated cut-off is given here; in the data, active means normalized growth mostly below about 0.91 (no sharp cut-off); inconclusive means no clear call, values can overlap the other calls; inactive means mostly above about 0.92. The list shows a part of the results.

Assay: chemical genetic growth profiling, strain panel (AID 1159580);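 further: tested at 20 µM; growth read once vehicle control cultures reached saturation at 30 °C; 1 = growth at the plate median or of vehicle wells; lower values mean less growth of the strain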
Details: growth OD

Measured: normalized growth

Cc1ccc(N(CC2=NCCN2)c2cccc(O)c2)cc1
inactive: S. cerevisiae deletion strains, locus YJR075W, strain HOC1, hits give low values 0.967 | S. cerevisiae deletion strains, locus YKL009W, strain mrt4, hits give low values 0.99 | S. cerevisiae deletion strains, locus YKL068W, hits give low values 1 | S. cerevisiae deletion strains, locus YKL085W, strain MDH1 (second series), hits give low values 1.03 | S. cerevisiae deletion strains, locus YKL085W, strain MDH1, hits give low values 1.03 | S. cerevisiae deletion strains, locus YKL160W, strain elf1, hits give low values 1.01 | S. cerevisiae deletion strains, locus YKL190W, strain CNB1, hits give low values 1.01 | S. cerevisiae deletion strains, locus YKR001C, strain vps1, hits give low values 1.01 | S. cerevisiae deletion strains, locus YKR026C, strain gcn3, hits give low values 1.03 | S. cerevisiae deletion strains, locus YKR091W, strain srl3, hits give low values 1 | S. cerevisiae deletion strains, locus YLL001W, strain dnm1, hits give low values 1 | S. cerevisiae deletion strains, locus YLL026W, hits give low values 1.02 | S. cerevisiae deletion strains, locus YLL041C, strain sdh2, hits give low values 1.01 | S. cerevisiae deletion strains, locus YLR027C, strain aat2, hits give low values 1.01 | S. cerevisiae deletion strains, locus YLR039C, strain RIC1, hits give low values 1.06 | S. cerevisiae deletion strains, locus YLR058C, strain SHM2, hits give low values 1.01 | S. cerevisiae deletion strains, locus YLR102C, strain apc9, hits give low values 1.01 | S. cerevisiae deletion strains, locus YLR113W, strain HOG1, hits give low values 1.04 | S. cerevisiae deletion strains, locus YLR221C, strain rsa3, hits give low values 0.998 | S. cerevisiae deletion strains, locus YLR258W, strain gsy2, hits give low values 1 | S. cerevisiae deletion strains, locus YLR262C, strain YPT6 (second series), hits give low values 1.02 | S. cerevisiae deletion strains, locus YLR262C, strain YPT6, hits give low values 1.02 | S. cerevisiae deletion strains, locus YLR268W, strain sec22, hits give low values 0.947 | S. cerevisiae deletion strains, locus YLR320W, strain mms22, hits give low values 0.987 | S. cerevisiae deletion strains, locus YLR330W, strain CHS5, hits give low values 1.01 | S. cerevisiae deletion strains, locus YLR342W, strain FKS1 (second series), hits give low values 1.04 | S. cerevisiae deletion strains, locus YLR342W, strain FKS1, hits give low values 1.02 | S. cerevisiae deletion strains, locus YLR357W, strain rsc2, hits give low values 1.02 | S. cerevisiae deletion strains, locus YLR370C, strain arc18, hits give low values 1.01 | S. cerevisiae deletion strains, locus YLR371W, strain rom2, hits give low values 1.01 | S. cerevisiae deletion strains, locus YLR384C, strain iki3, hits give low values 1.02 | S. cerevisiae deletion strains, locus YLR418C, strain cdc73, hits give low values 0.955 | S. cerevisiae deletion strains, locus YML016C, strain PPZ1, hits give low values 1.01 | S. cerevisiae deletion strains, locus YML120C, strain ndi1, hits give low values 0.999 | S. cerevisiae deletion strains, locus YML124C, strain tub3, hits give low values 1.02 | S. cerevisiae deletion strains, locus YMR058W, strain fet3, hits give low values 1.02 | S. cerevisiae deletion strains, locus YMR078C, strain ctf18, hits give low values 1 | S. cerevisiae deletion strains, locus YMR125W, strain sto1, hits give low values 1.04 | S. cerevisiae deletion strains, locus YMR129W, hits give low values 1 | S. cerevisiae deletion strains, locus YMR205C, strain PFK2, hits give low values 1.02 | S. cerevisiae deletion strains, locus YMR223W, strain ubp8, hits give low values 0.973 | S. cerevisiae deletion strains, locus YMR231W, strain pep5, hits give low values 1.02 | S. cerevisiae deletion strains, locus YMR263W, strain SAP30, hits give low values 0.989 | S. cerevisiae deletion strains, locus YMR307W, strain GAS1, hits give low values 0.988 and 0.994 | S. cerevisiae deletion strains, locus YNL067W, strain RPL9B, hits give low values 0.967 | S. cerevisiae deletion strains, locus YNL071W, strain lat1, hits give low values 1.01 | S. cerevisiae deletion strains, locus YNL128W, strain TEP1, hits give low values 0.988 | S. cerevisiae deletion strains, locus YNL153C, strain GIM3, hits give low values 0.983 | S. cerevisiae deletion strains, locus YNL175C, strain NOP13, hits give low values 1.02 | S. cerevisiae deletion strains, locus YNL183C, strain NPR1, hits give low values 0.99 | S. cerevisiae deletion strains, locus YNL197C, strain WHI3, hits give low values 1.03 | S. cerevisiae deletion strains, locus YNL209W, strain ssb2, hits give low values 1.04 | S. cerevisiae deletion strains, locus YNL224C, strain SQS1, hits give low values 1.06 | S. cerevisiae deletion strains, locus YNL233W, strain BNI4, hits give low values 0.966 | S. cerevisiae deletion strains, locus YNL248C, strain rpa49, hits give low values 1.03 | S. cerevisiae deletion strains, locus YNL271C, strain bni1, hits give low values 0.998 | S. cerevisiae deletion strains, locus YNL307C, strain MCK1, hits give low values 0.969 | S. cerevisiae deletion strains, locus YNL322C, strain KRE1 (second series), hits give low values 1.01 | S. cerevisiae deletion strains, locus YNL322C, strain KRE1, hits give low values 1 and 0.995 | S. cerevisiae deletion strains, locus YNR049C, strain mso1, hits give low values 1.02 | S. cerevisiae deletion strains, locus YNR052C, strain pop2, hits give low values 0.998 | S. cerevisiae deletion strains, locus YOL006C, strain TOP1, hits give low values 0.967 | S. cerevisiae deletion strains, locus YOL012C, strain htz1 1.24 | S. cerevisiae deletion strains, locus YOL147C, strain pex11, hits give low values 1.01 | S. cerevisiae deletion strains, locus YOR001W, strain rrp6, hits give low values 0.993 | S. cerevisiae deletion strains, locus YOR061W, strain CKA2, hits give low values 1.02 | S. cerevisiae deletion strains, locus YOR069W, strain VPS5, hits give low values 1.06 | S. cerevisiae deletion strains, locus YOR070C, strain gyp1, hits give low values 1 | S. cerevisiae deletion strains, locus YOR080W, strain dia2, hits give low values 1.04 | S. cerevisiae deletion strains, locus YOR083W, strain WHI5 (second series), hits give low values 1.03 | S. cerevisiae deletion strains, locus YOR083W, strain WHI5, hits give low values 0.969 | S. cerevisiae deletion strains, locus YOR106W, strain vam3, hits give low values 1.03 | S. cerevisiae deletion strains, locus YOR136W, strain idh2, hits give low values 1.01 | S. cerevisiae deletion strains, locus YOR144C, strain elg1, hits give low values 1.01 | S. cerevisiae deletion strains, locus YOR184W, strain ser1, hits give low values 0.975 | S. cerevisiae deletion strains, locus YOR231W, strain MKK1, hits give low values 1.02 | S. cerevisiae deletion strains, locus YOR265W, strain rbl2, hits give low values 1 | S. cerevisiae deletion strains, locus YOR270C, strain vph1, hits give low values 1.06 | S. cerevisiae deletion strains, locus YOR290C, strain snf2, hits give low values 1.02 | S. cerevisiae deletion strains, locus YOR316C, strain cot1, hits give low values 1.01 | S. cerevisiae deletion strains, locus YPL051W, strain arl3, hits give low values 1 | S. cerevisiae deletion strains, locus YPL055C, strain LGE1, hits give low values 0.908 | S. cerevisiae deletion strains, locus YPL078C, strain atp4, hits give low values 1.02 | S. cerevisiae deletion strains, locus YPL106C, strain sse1, hits give low values 1.01 | S. cerevisiae deletion strains, locus YPL240C, strain hsp82, hits give low values 1 | S. cerevisiae deletion strains, locus YPL241C, strain CIN2, hits give low values 1.04 and 1.01 | S. cerevisiae deletion strains, locus YPL256C, strain CLN2, hits give low values 1.05 | S. cerevisiae deletion strains, locus YPR119W, strain clb2, hits give low values 1 | S. cerevisiae deletion strains, locus YPR141C, strain kar3, hits give low values 1 | S. cerevisiae deletion strains, locus YPR163C, strain tif3, hits give low values 0.991 | S. cerevisiae deletion strains, locus YPR167C, strain met16, hits give low values 1.01 | S. cerevisiae deletion strains, strain wtn01, hits give low values 0.977 | S. cerevisiae strains, strain wild type, hits give low values 1
active: S. cerevisiae deletion strains, locus YML032C, strain rad52, hits give low values 0.819 | S. cerevisiae deletion strains, locus YNL250W, strain rad50, hits give low values 0.841 | S. cerevisiae deletion strains, locus YNL298W, strain CLA4, hits give low values 0.899
